Rows were chosen to be rich in hits. Some 4.7% of all compounds tested hit in one or more screens of this group.
GALC G270D act: raises human GALC G270D mutant activity in cells; 0.1% of 45,000 active; 145M-Twi-hGALC-G270D cells (Twitcher mouse brain line with human GALC G270D), HMU-beta-Gal fluorescence, 48 h; Potency, µM (highest dose often 57.5 µM), most hits filed as activators; further: potency means the concentration at half of the fitted maximal effect; 0% is about no effect; nearly all actives have a fitted effect of over 65% in size
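Live 145M-Twi cells (Twitcher mouse brain-derived, GALC-null) stably expressing human GALC-G270D, with a wild-type GALC line, were compound-treated. Residual GALC activity was then read as fluorescence from 0.1 mM final HMU-β-gal at pH 5.2; higher signal means activation.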
NTMT1 inh: NTMT1 methyltransferase inhibition; NTMT1 MTase-Glo SAH luminescence, purified enzyme; Potency, µM (top dose mostly 114 µM), for inactives: at the top dose activity change, negative = inhibition, actives largely listed as inhibitors; 2.5% of 59,000 active; AID 1645870;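 further: potency means the concentration at half of the fitted maximal effect; plate controls were DMSO vehicle for no effect and no enzyme for full effect; nearly all actives have a fitted effect of over 65% in size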
Target sequence (Q9BV86 whole entry, looked up): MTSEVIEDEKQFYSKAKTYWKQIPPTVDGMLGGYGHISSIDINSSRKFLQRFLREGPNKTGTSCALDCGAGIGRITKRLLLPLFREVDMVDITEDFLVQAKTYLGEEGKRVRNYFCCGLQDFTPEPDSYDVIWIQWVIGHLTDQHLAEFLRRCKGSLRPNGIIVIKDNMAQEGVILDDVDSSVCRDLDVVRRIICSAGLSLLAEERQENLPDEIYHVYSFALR
HTT-AS act: HTT-AS promoter activation. 0.24% of 48,000 active. HEK293 HTT-AS promoter firefly luciferase reporter, 24 h; response scale: percent change from vehicle, -100% = no light. Potency, µM (top dose mostly 57.5 µM), inactives show at the top dose activity change, positive = activation, actives largely listed as activators. AID 1508624; further: potency means the concentration at half of the fitted maximal effect; nearly all actives have a fitted effect of over 55% in size
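Luminescence was read after Dual-Glo reagent and a 10 min room-temperature incubation. Values were normalized to vehicle (0% activity) and zero RLU (-100% activity). Reporter HEK293 cells had been exposed to compounds (up to 57.5 uM final) for 24 h.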
FH mod: Identification of activators of human fumarate hydratase by quantitative high-throughput screening; AID 1347055, 2019; Fumarate hydratase, mitochondrial (Homo sapiens), P07954; FH coupled MDH/diaphorase resazurin fluorescence, 15 min; Potency, µM (top dose mostly 79.9 µM), without a hit: at the top dose activity change, negative = inhibition, most hits filed as inhibitors; 0.22% of 54,000 active; further: potency means the concentration at half of the fitted maximal effect; on the % scale 0 is the no-effect control and ±100 the full control effect; the screen sought activators but most active calls are inhibition curves; nearly all actives have a fitted effect of over 45% in size
DRV1 agonist: activates human resolvin D1 receptor GPR32 | O75388 | CHO-K1 GPR32 beta-arrestin PathHunter luminescence, 90 min; zero percent set by DMSO-only wells | activation, % at 76.9 µM | 2.5% of 48,000 active | AID 1346428;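 active means activation of at least 60% and not above a set upper limit, about 1 call in 100 departs from these limits; inconclusive means activation of 40% to 60%, or above that upper limit; inactive means activation under 40%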; further: 0% is about no effect
Target sequence (O75388 whole entry, looked up): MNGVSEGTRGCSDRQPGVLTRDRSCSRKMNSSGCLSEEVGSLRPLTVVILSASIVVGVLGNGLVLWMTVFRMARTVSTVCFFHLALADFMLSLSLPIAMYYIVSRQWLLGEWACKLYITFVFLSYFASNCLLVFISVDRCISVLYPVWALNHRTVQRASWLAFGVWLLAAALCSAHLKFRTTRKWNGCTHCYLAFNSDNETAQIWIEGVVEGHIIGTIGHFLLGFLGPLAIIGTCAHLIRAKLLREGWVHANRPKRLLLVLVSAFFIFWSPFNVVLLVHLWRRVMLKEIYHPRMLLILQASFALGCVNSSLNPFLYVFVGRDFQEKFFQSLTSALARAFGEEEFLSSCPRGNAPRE
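CHO-K1 cells stably expressing ProLink-tagged GPR32 and Enzyme Activator-tagged beta-arrestin were seeded at 2,500 cells/well overnight, exposed to compounds for 90 min at 37 °C, then read by beta-Gal complementation chemiluminescence after 1 h detection reagent.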
HTT prom inh: inhibits huntingtin promoter activity. HEK293 HTT promoter firefly luciferase reporter, 24 h. AID 1508623. Potency, µM (top dose mostly 57.5 µM), for the others: top-dose activity change, negative = inhibition, usual class: inhibitors. 0.93% of 48,000 active; further: potency means the concentration at half of the fitted maximal effect; nearly all actives have a fitted effect of over 50% in size
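HEK293 cells carrying firefly luciferase reporters were seeded at 2,500 per well in Opti-MEM and cultured for 24 h. They were then treated with compounds at up to 57.5 uM final for 24 h at 37 degrees C before Dual-Glo luminescence readout.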
The depositor's hits bear a star; i = inactive; ? = inconclusive; . = no result given; ! = not confirmed by another sample; [ ] = another dose, or the depositor's remark. Unless noted, the call rests on the fitted dose curve; in most records, active means well fitted curve in the direction sought with a large enough effect; inconclusive means small, poorly fitted or top-dose-only effect, or another doubt; inactive means no such curve, though single readings can be large; an effect the other way counts as inactive or inconclusive.

SMILES | GALC G270D act | NTMT1 inh | HTT-AS act | FH mod | DRV1 agonist | HTT prom inh
CCc1nn(C(C)C(=O)N2CCN(c3ccccc3)CC2)c(=O)c2cc3occc3n12 (stereo not given) | i | -20% | -31% | -20% | -22 | -29%
C=CC(C)(C)c1[nH]c2ccccc2c1C[C@@H]1NC(=O)[C@H](C)NC1=O | . | 2%[29.8 µM] | . | -5%[53.3 µM] | . | .
O=S(=O)(Nc1ccccc1)c1ccc(NCc2ccc(Br)cc2O)cc1 | . | 2% | . | . | . | .
COc1ccc(Cl)cc1Nc1sc(C(=O)c2ccccc2)c(N)c1C(=O)Nc1ccccc1 | i | -8% | -29% | -18% | -97 | 28µM*
Cc1ccc(-n2ncc3c(NC4CCCCC4)ncnc32)cc1 | i | 3% | -57% | 4% | 22 | ?
Brc1ccccc1-c1nc(NCc2ccc(-c3cccnc3)cc2)c2ccccc2n1 | . | 16% | . | . | . | .
COc1ccc(OC)c(NC(=O)C2CCN(S(=O)(=O)c3ccc4c(c3)CCCC(=O)N4)CC2)c1 | i | 2% | -14% | -3% | 72* | -12%
COc1ccccc1CCNC(=O)C(=O)NCC(c1cccnc1)N1CCN(c2ccccc2)CC1 (stereo not given) | i | -3% | -44% | -7% | -13 | 13µM*
Cc1cc(C)cc(Oc2ccc(CNC(=O)[C@H](C)N)cc2C)c1 | . | 1% | . | . | . | .
COc1cc2ncnc(Sc3nnc(C)s3)c2cc1OC | . | 18% | . | 1% | . | .
CCOc1ccc(NC(=O)NCCN2CCN(c3cc(Cl)ccc3C)CC2)cc1 | i | -7% | -38% | -28% | 73* | ?
COc1ccc(Cn2c(CO)cnc2SCc2ccc(C)cc2)cc1 | i | -7% | ? | -4% | -4 | 63%
CCS(=O)(=O)c1ncc(Cl)c(C(=O)N(Cc2ccccc2)Cc2ccco2)n1 | i | -2% | -94% | 4% | -8 | 35µM*
COC(=O)C1=CO[C@@H](O[C@@H]2O[C@H](COC(=O)/C=C/c3cc(OC)c(O)c(OC)c3)[C@@H](O)[C@H](O)[C@H]2O)[C@@H]2C(CO)=CC[C@H]12 | . | 11%[12.6 µM] | . | 2%[20.6 µM] | . | .
Cc1ccc(CN2C(=O)SC(Nc3ccc(Cl)cc3)C2=O)cc1 (stereo not given) | i | 4% | -17% | 6% | 61* | -26%
COC(=O)C1=C(c2ccccc2)c2ccccc2S(=O)(=O)N1CC(=O)Nc1cccc(C(C)=O)c1 | i | 79µM* | -36% | ? | -2 | -36%
O=C(NCCc1ccccc1)C1CCN(c2nc(-c3ccc(Br)cc3)cs2)CC1 | . | 5µM* | . | . | . | .
Oc1cc(O)cc(/C=C/c2ccc(O)c(O)c2)c1 | . | 35µM* | . | 3.5µM*! | 17 | .
Cc1cc2c(cc1S(=O)(=O)NCc1ccccc1Cl)OCC(=O)N2 | i | -6% | -16% | -2% | 3 | -26%
Cc1ccc(NS(=O)(=O)c2ccc(-n3cccn3)cc2)cc1Cl | i | 1% | -32% | -9% | 73* | ?
COc1ccc(NS(=O)(=O)c2ccc(-n3cccn3)cc2)cc1OC | i | 14% | -90% | -1% | 14 | 7.9µM*
CCOc1ccc(CNC(=O)Cn2ccc3cc(S(=O)(=O)N4CCCCC4)ccc32)cc1 | i | -2% | -22% | ? | 77* | -20%
COc1ccc(NC(=O)c2c(NCc3ccc(OC)c(OC)c3OC)sc3c2CCC3)c(OC)c1 | i | -11% | -13% | -20% | -17 | -16%
Cc1nc(-c2ccc(F)cc2)sc1CCNC(=O)c1ccccc1 | i | ? | -8% | -4% | 62* | -12%
Cc1nc(-c2ccc(S(=O)(=O)Nc3ccc(OC(F)(F)F)cc3)cc2)co1 | i | 12% | -31% | 1% | 114* | ?
SMILES | GALC G270D act | NTMT1 inh | HTT-AS act | FH mod | DRV1 agonist | HTT prom inh
Cc1ccc(Cl)cc1N1CCN(C(=O)C2CCCN(Cc3nc(-c4cccc(Cl)c4)oc3C)C2)CC1 (stereo not given) | i | 2% | -46% | ? | 8 | 35µM*
Cc1ccc(Cl)cc1N1CCN(CCNC(=O)Nc2ccc(Cl)cc2)CC1 | i | 5% | ? | -23% | 84* | -43%
CC(C)c1ccc(Nc2cc(C(=O)NCCc3ccccc3)c3ccccc3n2)cc1 | i | -18% | -18% | 3% | 85* | -7%
Cc1ccc2c(c1)N(C(=O)c1ccc(F)cc1)C(C)(C)CC2(C)c1ccccc1 (stereo not given) | i | -5% | -29% | ? | 9 | 28µM*
CC(=O)Nc1cccc(NC(=O)Cc2csc(COc3cccc(C)c3)n2)c1 | i | -2% | -17% | 16% | 69* | ?
Cc1c(Cl)cccc1NC(=O)c1cc(-c2cccs2)on1 | i | -8% | 11% | -2% | 91* | -16%[11.5 µM]
COc1cc2c(NC3CCN(C(C)C)CC3)nc(N3CCC(F)(F)CC3)nc2cc1OCCCN1CCCC1 | . | -24%[57.5 µM] | . | -1% | . | .
CSc1ncc(C(=O)Nc2ccccc2C(F)(F)F)c(-c2ccccc2)n1 | i | 89µM* | -6% | -14% | ? | 1%
Cc1cccc(-c2nnc(C)n2CCCn2ccnc2)c1N | . | 0% | . | . | . | .
O=C(Nc1ccc(Cl)c(Cl)c1)Nc1ccnc(-c2ccncc2)n1 | . | -8% | . | . | . | .
Cc1ccc(C)c(NC(=O)CSc2nnc3[nH]c(=O)cc(-c4ccccc4)n23)c1 | i | -16% | ? | -15% | -18 | 19%
Cc1cc(C)c2c(=O)cc(CSc3nnc(-c4ccccc4)n3C)[nH]c2c1 | i | 2% | -23% | -10% | 61* | -20%
Cc1ccc(-n2nc(C(C)(C)C)cc2NC(=O)Nc2cc(COc3cccnc3)[nH]n2)cc1 | . | 3%[57.5 µM] | . | -6% | . | .
CC(C)OC(=O)c1cc(C(=O)OC(C)C)cc([N+](=O)[O-])c1 | i | ? | -7%[116 µM] | -5% | 8 | 3%[116 µM]
CC1Cc2cc(S(=O)(=O)NCc3ccccc3Cl)ccc2N1C(=O)C1CCC1 (stereo not given) | i | 11% | -80% | -14% | 20 | 28µM*
S=C(Nc1ccccn1)c1ccccn1 | . | 8.9µM* | . | . | . | .
